Source: PubChem
This excerpt belongs to a sample that is enriched for hits.
12-LOX inh: inhibitors of human 12S-lipoxygenase ALOX12. purified 12hLO, xylenol orange hydroperoxide absorbance. P18054. 1.1% of 580,000 active. Potency, µM (highest dose often 108 µM), most hits filed as inhibitors
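Purified human 12hLO at 150 nM in 25 mM Hepes, 0.01% Triton X-100, pH 7.0, preincubated 15 min at room temperature with compound. Reaction started with 40 uM arachidonic acid, 30 min at room temperature. Hydroperoxide measured by Fe-xylenol orange, 573/405 nm absorbance ratio.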
G9a block: inhibitors of human histone lysine methyltransferase G9a; Potency, µM (highest dose often 102 µM), actives largely listed as inhibitors; AID 504332; 8.8% of 350,000 active; Q96KQ7; G9a H3K9 monomethylation, AlphaScreen, 2 h; also: nearly all actives have a fitted effect of over 75% in size
Target sequence (Q96KQ7 913-1193 limits assumed): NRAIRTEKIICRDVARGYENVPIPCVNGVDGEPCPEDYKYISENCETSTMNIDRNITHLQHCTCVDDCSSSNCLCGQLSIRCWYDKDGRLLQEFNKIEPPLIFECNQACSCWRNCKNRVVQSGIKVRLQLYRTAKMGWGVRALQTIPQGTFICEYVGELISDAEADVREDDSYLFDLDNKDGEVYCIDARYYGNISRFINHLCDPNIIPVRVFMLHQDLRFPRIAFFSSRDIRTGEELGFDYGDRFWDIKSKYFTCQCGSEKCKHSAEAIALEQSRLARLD
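Chemiluminescent proximity detection of H3K9 monomethylation, read after 10 min bead incubation in the dark. Reaction: 20 nM G9a, 500 nM biotin-H3K9 peptide, 20 uM SAM cofactor, 2 h, room temperature, following 15 min enzyme-compound preincubation.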
GRP78 ERSR act: induces the endoplasmic reticulum stress response in human glioma cells; U87-MG GRP78 promoter luciferase reporter, 16 h; Potency, µM, most hits filed as activators; 0.02% of 420,000 active; AID 602332; also: series mostly up to about 76 µM; nearly all actives have a fitted effect of over 35% in size
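Stably transfected U87-MG human glioma cells carrying a GRP78-based luminescent sensor were seeded at 1000 cells/well, pin-dosed with compounds and incubated 16 h. Luciferase reagent was then added, and end-point luminescence was read after 10 min at room temperature.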
Sfp inh: Sfp phosphopantetheinyl transferase inhibition; Q9F4F7; Biochemical Sfp PPTase activity, qHTS; Potency, µM, usual class: inhibitors; 3.5% of 310,000 active; AID 1490;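 also: the enzyme is Sfp with the accession as filed and its product quenches rhodamine fluorescence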
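Compounds were incubated with enzyme (final 15 nM) for 15 min at room temperature before substrate addition started the reaction. Fluorescence at 525 nm excitation, 598 nm emission was recorded immediately and after 30 minutes.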
VDR inh: inhibitors of human vitamin D receptor; P11473; AID 504847; 0.93% of 400,000 active; Potency, µM, actives largely listed as inhibitors; VDR-SRC2-3 peptide fluorescence polarization, 2 h
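The screen uses fluorescence polarization to detect compounds that interfere with recruitment of the SRC2-3 coactivator peptide to VDR; plates are read after 2 h at room temperature.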
Large screens that a line does not name were inactive; ! = not confirmed by another sample. Calls follow the shape of the dose curve; as a rule, active = well fitted curve in the direction sought with a large enough effect; inconclusive = small, poorly fitted or top-dose-only effect, or another doubt; inactive = no such curve, though single readings can be large; an effect the other way counts as inactive or inconclusive.

COCCNC(=O)c1ccc(C(=O)NCCOC)s1	none
Cc1ccc(C(=O)CSc2nnc(CCCOc3ccc(Cl)cc3Cl)n2C)cc1	none (no result: G9a block, GRP78 ERSR act, Sfp inh, VDR inh)
Cc1cccc(C(C)C)c1NC(=O)COc1ncnc2ccccc12	none (no result: G9a block, GRP78 ERSR act, Sfp inh, VDR inh)
CC(=O)Nc1ccc(CNc2nc(NC(C)C)nc3cc(-c4ccccc4)sc23)cc1	12-LOX inh 44.7µM (no result: G9a block, Sfp inh, VDR inh)
Cc1ccc(CNC(=O)c2ccc(CSCc3ccc(C)cc3)o2)cc1	12-LOX inh 11µM! (no result: Sfp inh)
Cc1ccc(Cn2c(SCC(=O)N/N=C/c3ccc(C)o3)nc3ccccc32)cc1	G9a block inconclusive, Sfp inh 56.2µM
CCOC(=O)N1CCN(S(=O)(=O)c2ccc(C(=O)Nc3nc4ccccc4s3)cc2)CC1	G9a block 50µM
N#C/C(=C/c1ccc(SC(F)(F)F)cc1)C(=O)NC1CC1	none (no result: G9a block, GRP78 ERSR act, Sfp inh, VDR inh)
CC(C)CCn1nnnc1C(c1ccc(F)cc1)N1CCN(C(=O)c2ccco2)CC1 (stereo not drawn)	G9a block 50µM
CSCCC(NC(=O)c1ccccc1Cl)C(=O)Nc1cc(C)cc(C)c1 (stereo not drawn)	none (no result: G9a block, GRP78 ERSR act, Sfp inh, VDR inh)
COc1ccc(-n2c(=O)c(-c3cn(C)c4ccccc34)nc3cnc(N4CCNCC4)nc32)cc1	12-LOX inh inconclusive
S=c1[nH]nc(Cc2ccc(Br)cc2)n1/N=C/c1ccc(Cl)cc1	12-LOX inh inconclusive, G9a block inconclusive, Sfp inh 14µM, VDR inh 79µM
COc1cc(C(=S)N2CCOCC2)cc(OC)c1OC(=O)c1ccccc1Cl	none (no result: G9a block, Sfp inh, VDR inh)
CCc1ccc(CNC2CC2)cc1	none (no result: G9a block, GRP78 ERSR act, Sfp inh, VDR inh)
CC1Cc2nc(SCC(=O)Nc3nccs3)n(C)c(=O)c2S1 (stereo not drawn)	G9a block inconclusive, Sfp inh 50µM
CC(=O)c1cccc(Nc2nc(-c3ccccc3)nc3ccccc23)c1	12-LOX inh inconclusive, G9a block 50µM
CCC1(c2ccccc2)NC(=O)N(CC(=O)Nc2ccccc2C(=O)NC2CC2)C1=O (stereo not drawn)	G9a block 50µM (no result: Sfp inh)
CC(=O)NCCc1ccc(O)c(O)c1	G9a block 2µM (no result: 12-LOX inh, GRP78 ERSR act, Sfp inh, VDR inh)
COc1cc(/C=C/c2ccc3c(Br)cc(Br)c(O)c3n2)ccc1O	GRP78 ERSR act 28.2µM, VDR inh inconclusive
CC(=O)Nc1ccc(S(=O)(=O)NCCSCc2c(Cl)cccc2Cl)cc1	none
CCOC(=O)c1ccc(CC(=O)c2ccc(O)c(O)c2O)o1	12-LOX inh inconclusive, Sfp inh 6.3µM (no result: G9a block)
Cc1ccccc1Nc1c(-c2ccncc2)nc2ccc(Cl)cn12	none
O=C(Nc1cc(S(=O)(=O)N2CCOCC2)ccc1Oc1ccc(F)cc1)C1=COCCO1	G9a block 50µM (no result: Sfp inh)
Cc1ccc(Cl)c2c1NC(=O)C2(O)CC(=O)c1ccccc1O (stereo not drawn)	G9a block 14µM
CCN1CCN(C(=O)CN(c2cccc(C)c2)S(C)(=O)=O)CC1	none (no result: G9a block, GRP78 ERSR act, Sfp inh, VDR inh)
CCN(CC)CCN1C(=O)/C(=C\c2ccc(Cl)c([N+](=O)[O-])c2)SC1=Nc1ccc(OC)cc1	12-LOX inh inconclusive, G9a block 11µM, Sfp inh 45µM, VDR inh inconclusive
Cc1ccc(NC(=O)c2sccc2SCc2cccc(C(F)(F)F)c2)cc1	12-LOX inh inconclusive, G9a block 25µM
COc1ccccc1N1CCN(CC(O)COCCOc2ccc(Br)cc2)CC1 (stereo not drawn)	none
CCOC(=O)c1ccc(NC2c3ccccc3C(=O)N2c2ccccn2)cc1 (stereo not drawn)	G9a block 50µM
CC(C)(C)C(=O)Cc1[nH]c2cc(Cl)ccc2c1C(C)(C)C	none (no result: G9a block, GRP78 ERSR act, Sfp inh, VDR inh)
COc1cc(OC)cc(C(=O)Nc2ccc(-c3nc4ccccc4s3)cc2C)c1	none (no result: Sfp inh)
Cc1ccnc(NC(=O)Cc2ccc(Br)cc2)c1	none (no result: G9a block, GRP78 ERSR act, Sfp inh, VDR inh)
Cc1ccc2[nH]c(=O)c3cc(C(=O)NCc4ccc(Cl)cc4)sc3c2c1	none (no result: G9a block, GRP78 ERSR act, Sfp inh, VDR inh)
NC(=S)NN=C1c2cc(OCCN3CCOCC3)ccc2-c2ccc(OCCN3CCOCC3)cc21	G9a block 32µM (no result: 12-LOX inh)
CCOC(=O)c1ccc(N2C(=O)c3n[nH]c(C)c3C2c2ccccc2OC)cc1 (stereo not drawn)	G9a block inconclusive (no result: Sfp inh)
Cc1ccccc1C(OCCN(C(C)C)C(C)C)c1ccccc1 (stereo not drawn)	G9a block 28µM
COc1ccc(NC2CCCN(C(=O)CCn3cccn3)C2)cc1 (stereo not drawn)	none
O=C1CNC(=S)N1CCc1ccc(O)c(O)c1	12-LOX inh inconclusive, G9a block 10µM, Sfp inh 45µM
